Source: ChEMBL document CHEMBL4513146, “CO-ADD screening of Karazin Kharkiv National University (Ukraine) compounds”
Measured potencies and affinities stand elsewhere.

What was measured:
Staphylococcus aureus = details: Concentration 32 ug.mL-1;; ASSAY_TEST Inhibition of Bacterial Growth; detection method Absorption (OD600); MEDIA CAMHB; plate type 384well; NBS; CORNING #3640; time 18 hr
Escherichia coli = details: Concentration 32 ug.mL-1;; ASSAY_TEST Inhibition of Bacterial Growth; detection method Absorption (OD600); MEDIA CAMHB; plate type 384well; NBS; CORNING #3640; time 18 hr

For `CCOc1ccc(-n2ccn3c(SC(CC)C(=O)Nc4ccc(C(C)C)cc4)nnc3c2=O)cc1` (stereo not given), the Inhibition (Staphylococcus aureus) was 5.33% and the Inhibition (Escherichia coli) was -6.24%.

Molecule `Cc1ccc(Sc2nccn3c(=O)n(CC(=O)Nc4ccc(F)c(Cl)c4)nc23)c(C)c1` has an Inhibition (Staphylococcus aureus) of -12.28% and an Inhibition (Escherichia coli) of -15.97%.

Molecule `CCCCOc1ccc(-c2cc3c4nnc(SCC(=O)Nc5cc(C)ccc5OC)n4ccn3n2)cc1` has an Inhibition (Staphylococcus aureus) of -29% and an Inhibition (Escherichia coli) of -22.73%.

`O=C(Cn1nc2c(SC3CCCCC3)nccn2c1=O)NCc1ccc(F)cc1` showed an Inhibition (Staphylococcus aureus) of 3.45% and an Inhibition (Escherichia coli) of -3.55%.

Work on `COc1ccccc1N1CCN(C(=O)CSc2nnc3c(=O)n(-c4ccc(F)cc4)ccn23)CC1` yielded an Inhibition (Staphylococcus aureus) of 6.93% and an Inhibition (Escherichia coli) of 2.55%.

`COc1ccc(NC(=O)Cn2nc3c4cc(-c5ccc(OC)cc5)nn4ccn3c2=O)cc1` showed an Inhibition (Staphylococcus aureus) of 8.44% and an Inhibition (Escherichia coli) of 2.94%.

`COc1ccc(NC(=O)CSc2nnc3ccc(C(=O)Nc4cccc(F)c4)cn23)cc1` was tested, and the Inhibition (Staphylococcus aureus) was 8.78% and the Inhibition (Escherichia coli) was 3.37%.

Work on `CCc1ccc(NC(=O)Cn2nc3n(Cc4cccs4)c(=O)c4sccc4n3c2=O)cc1` yielded an Inhibition (Staphylococcus aureus) of -0.38% and an Inhibition (Escherichia coli) of 5.1%.

Work on `Cc1ccc(NC(=O)Cn2nc3c(Sc4ccccc4)nccn3c2=O)c(C)c1` yielded an Inhibition (Staphylococcus aureus) of 5.22% and an Inhibition (Escherichia coli) of -4.74%.

`COc1ccccc1Cn1c(=O)c2sccc2n2c(=O)n(Cc3cccc(C)c3)nc12` was tested, and the Inhibition (Staphylococcus aureus) was 10.55% and the Inhibition (Escherichia coli) was 0.66%.

In the case of `CC(C)CCn1c(=O)c2sccc2n2c(=O)n(Cc3ccccc3Cl)nc12`, the Inhibition (Staphylococcus aureus) is reported as 8.43% and the Inhibition (Escherichia coli) is reported as 1.09%.

For `CCOC(=O)c1ccccc1NC(=O)Cn1nc2ccc(C(=O)Nc3ccc(OC)cc3)cn2c1=O`, the Inhibition (Staphylococcus aureus) was 0.2% and the Inhibition (Escherichia coli) was -8.03%.

Molecule `COC(=O)c1ccc(NC(=O)CSc2nc3ccccc3n3c(C(C)C)nnc23)cc1` has an Inhibition (Staphylococcus aureus) of 12.04% and an Inhibition (Escherichia coli) of -0.7%.

For `CCc1nnc2ccc(S(=O)(=O)N(Cc3ccc(OC)cc3)c3cccc(F)c3)cn12`, the Inhibition (Staphylococcus aureus) was -1.45% and the Inhibition (Escherichia coli) was -12.26%.

`O=C(Cn1nc2c(N3CCOCC3)nccn2c1=O)Nc1ccc(Br)cc1F` gave an Inhibition (Staphylococcus aureus) of 13.39% and an Inhibition (Escherichia coli) of 2.9%.

`CCc1ccc(N(Cc2ccc(C)cc2)S(=O)(=O)c2cccn3c(C)nnc23)cc1` gave an Inhibition (Staphylococcus aureus) of 16.56% and an Inhibition (Escherichia coli) of 0.51%.

With `O=c1c2sccc2n2c(=O)n(Cc3ccccc3F)nc2n1CCc1ccccc1` the Inhibition (Staphylococcus aureus) was 9.4% and the Inhibition (Escherichia coli) was 0.41%.

For `O=C(Cn1nc2c(SCc3ccccc3)nccn2c1=O)NCc1ccccc1`, the Inhibition (Staphylococcus aureus) was -16.25% and the Inhibition (Escherichia coli) was -19.33%.

In the case of `N#Cc1ccc(NC(=O)Cn2nc3c(SCc4ccc(Cl)cc4)nccn3c2=O)cc1`, the Inhibition (Staphylococcus aureus) is reported as 9.38% and the Inhibition (Escherichia coli) is reported as -2.23%.

`Cc1cccc(Oc2nccn3c(=O)n(CC(=O)Nc4cccc(C(F)(F)F)c4)nc23)c1C` gave an Inhibition (Staphylococcus aureus) of 4.71% and an Inhibition (Escherichia coli) of -4.64%.

`COc1cc(NC(=O)Cn2nc3c(Oc4ccccc4)nccn3c2=O)cc(OC)c1OC` was tested, and the Inhibition (Staphylococcus aureus) was 13.24% and the Inhibition (Escherichia coli) was 1.16%.

With `Cc1cc(C)cc(N(Cc2ccc(Cl)cc2)S(=O)(=O)c2cccn3c(C)nnc23)c1` the Inhibition (Staphylococcus aureus) was 9.89% and the Inhibition (Escherichia coli) was -11.68%.

In the case of `CC(C)Cn1c(=O)c2sccc2n2c(=O)n(CC(=O)N(C)c3ccccc3)nc12`, the Inhibition (Staphylococcus aureus) is reported as 4.88% and the Inhibition (Escherichia coli) is reported as -0.39%.

`Cc1ccc(-c2ccc3nn(Cc4nc(-c5ccc(Cl)cc5)no4)c(=O)n3n2)cc1C` showed an Inhibition (Staphylococcus aureus) of 0% and an Inhibition (Escherichia coli) of -6.42%.

In the case of `O=C(Cn1nc2c(N3CCOCC3)nccn2c1=O)NCc1cccs1`, the Inhibition (Staphylococcus aureus) is reported as 22.65% and the Inhibition (Escherichia coli) is reported as 1.24%.

With `COc1cccc(Sc2nc3ccccc3n3c(=O)n(CC(=O)Nc4ccccc4)nc23)c1` the Inhibition (Staphylococcus aureus) was -1.75% and the Inhibition (Escherichia coli) was -6.94%.

In the case of `CCCn1c(=O)c2ccc(C(=O)NC3CCCCC3)cc2n2c(=O)n(CC#N)nc12`, the Inhibition (Staphylococcus aureus) is reported as 0.58% and the Inhibition (Escherichia coli) is reported as 2.29%.

In the case of `CCCc1nnc2c(=O)n(CC(=O)Nc3ccc(Br)cc3F)c3ccccc3n12`, the Inhibition (Staphylococcus aureus) is reported as -16.77% and the Inhibition (Escherichia coli) is reported as -13.67%.

For `COc1ccc(CN(c2cc(C)cc(C)c2)S(=O)(=O)c2cccn3c(C)nnc23)cc1`, the Inhibition (Staphylococcus aureus) was -21.45% and the Inhibition (Escherichia coli) was -2.42%.

With `Cc1ccc(NC(=O)Cn2c(=O)c3nnc(C)n3c3ccccc32)cc1F` the Inhibition (Staphylococcus aureus) was 11.98% and the Inhibition (Escherichia coli) was -4.13%.

With `COc1ccc(-c2cc3c4nn(CC(=O)Nc5ccccc5OC)c(=O)n4ccn3n2)cc1` the Inhibition (Staphylococcus aureus) was 2.83% and the Inhibition (Escherichia coli) was -1.9%.

In the case of `Cc1cc(C)cc(N(Cc2c(F)cccc2Cl)S(=O)(=O)c2cccn3cnnc23)c1`, the Inhibition (Staphylococcus aureus) is reported as 4.69% and the Inhibition (Escherichia coli) is reported as -4.41%.

`COc1ccc(C(=O)CSc2nnc3c(=O)n(-c4ccc(F)cc4)ccn23)cc1OC` gave an Inhibition (Staphylococcus aureus) of 16.25% and an Inhibition (Escherichia coli) of -2.12%.

In the case of `Cc1ccc(C)c(CSc2nnc3c(=O)n(-c4ccc(F)c(F)c4)ccn23)c1`, the Inhibition (Staphylococcus aureus) is reported as 21.94% and the Inhibition (Escherichia coli) is reported as -0.2%.

In the case of `COc1cccc(-c2nc(CSc3nc4ccccc4n4c(C)nnc34)c(C)o2)c1OC`, the Inhibition (Staphylococcus aureus) is reported as 2.75% and the Inhibition (Escherichia coli) is reported as -2.95%.

Molecule `O=c1n(Cc2ccc3c(c2)OCO3)nc2c(S(=O)(=O)N3CCCCC3)cccn12` has an Inhibition (Staphylococcus aureus) of 10.75% and an Inhibition (Escherichia coli) of 1.46%.

`Cc1ccc(NC(=O)Cn2nc3c(Sc4ccccc4)nccn3c2=O)c(Br)c1` showed an Inhibition (Staphylococcus aureus) of -10.94% and an Inhibition (Escherichia coli) of -14.81%.

For `Cc1cc(C)cc(NC(=O)Cn2nc3c(Sc4cccc(C)c4)nc4ccccc4n3c2=O)c1`, the Inhibition (Staphylococcus aureus) was 1.17% and the Inhibition (Escherichia coli) was 2.96%.

Work on `Cc1ccc(-c2ccc3nn(Cc4ccc(F)cc4Cl)c(=O)n3n2)cc1C` yielded an Inhibition (Staphylococcus aureus) of 8.63% and an Inhibition (Escherichia coli) of -0.58%.

Work on `COC(=O)c1ccc(NC(=O)CSc2nnc3ccc(C(=O)Nc4cccc(F)c4)cn23)cc1` yielded an Inhibition (Staphylococcus aureus) of 19.46% and an Inhibition (Escherichia coli) of -0.45%.

In the case of `COc1ccc(C(=O)CSc2nnc3c(=O)n(-c4cccc(OC)c4)ccn23)cc1`, the Inhibition (Staphylococcus aureus) is reported as 14.49% and the Inhibition (Escherichia coli) is reported as -2.33%.

`CCOc1ccc(-n2ccn3c(SCC(=O)Nc4cc(OC)cc(OC)c4)nnc3c2=O)cc1` was tested, and the Inhibition (Staphylococcus aureus) was 7.49% and the Inhibition (Escherichia coli) was -3.15%.

Molecule `COC(=O)c1ccc(Cn2nc3ccc(S(=O)(=O)N4CCCCCC4)cn3c2=O)o1` has an Inhibition (Staphylococcus aureus) of -11.6% and an Inhibition (Escherichia coli) of -1.2%.

`Cc1ccc(C)c(CN(c2ccc(F)c(F)c2)S(=O)(=O)c2cccn3cnnc23)c1` showed an Inhibition (Staphylococcus aureus) of 5.14% and an Inhibition (Escherichia coli) of 0.2%.

`Cc1ccccc1N1CCN(c2nccn3c(=O)n(CC(=O)Nc4cccc(C(C)C)c4)nc23)CC1` was tested, and the Inhibition (Staphylococcus aureus) was 14.78% and the Inhibition (Escherichia coli) was -9.47%.

`CCc1nnc2c(S(=O)(=O)N(Cc3cccc(C)c3)c3ccc(C(C)C)cc3)cccn12` showed an Inhibition (Staphylococcus aureus) of 20.56% and an Inhibition (Escherichia coli) of -0.18%.

`Cc1ccc(-c2cc3c4nn(CC(=O)NCc5ccccc5Cl)c(=O)n4ccn3n2)cc1C` was tested, and the Inhibition (Staphylococcus aureus) was 0.72% and the Inhibition (Escherichia coli) was 0.46%.

With `CCc1ccc(N(Cc2cccc(F)c2)S(=O)(=O)c2cccn3c(CC)nnc23)cc1` the Inhibition (Staphylococcus aureus) was 13.65% and the Inhibition (Escherichia coli) was -0.18%.

For `Cc1cc(C)c(NC(=O)Cn2nc3ccc(SCc4ccc(Cl)cc4)nn3c2=O)c(C)c1`, the Inhibition (Staphylococcus aureus) was -5.02% and the Inhibition (Escherichia coli) was -8.63%.

For `O=C(Cn1nc2ccc(-c3ccc(Cl)cc3)nn2c1=O)NC1CCCC1`, the Inhibition (Staphylococcus aureus) was 12.95% and the Inhibition (Escherichia coli) was 1.75%.

Work on `CCCCn1c(=O)c2sccc2n2c(SCc3cccc(C(F)(F)F)c3)nnc12` yielded an Inhibition (Staphylococcus aureus) of -1.51% and an Inhibition (Escherichia coli) of -8.66%.

Work on `CCc1ccccc1Sc1nccn2c(=O)n(CC(=O)NCc3ccc(OC)cc3)nc12` yielded an Inhibition (Staphylococcus aureus) of -5.48% and an Inhibition (Escherichia coli) of -1.47%.

Work on `COc1cccc(Sc2nc3ccccc3n3c(=O)n(CC(=O)Nc4ccc(C)cc4)nc23)c1` yielded an Inhibition (Staphylococcus aureus) of 4.18% and an Inhibition (Escherichia coli) of -1.95%.

`COc1ccccc1Cn1c(=O)c2sccc2n2c(=O)n(CC(=O)c3ccc(C)cc3C)nc12` gave an Inhibition (Staphylococcus aureus) of -4.72% and an Inhibition (Escherichia coli) of -4.83%.

Work on `CC(C)c1nnc2c(SCC(=O)Nc3ccc(F)cc3F)nc3ccccc3n12` yielded an Inhibition (Staphylococcus aureus) of 6.8% and an Inhibition (Escherichia coli) of 1.07%.

`CC(C)c1nnc2c(SCC(=O)N3CCN(c4ccc(F)cc4)CC3)nc3ccccc3n12` gave an Inhibition (Staphylococcus aureus) of 10.21% and an Inhibition (Escherichia coli) of -1.94%.

With `CCc1ccc(NC(=O)Cn2nc3cc(C)nc(Nc4ccc(F)c(C)c4)n3c2=O)cc1` the Inhibition (Staphylococcus aureus) was 4.65% and the Inhibition (Escherichia coli) was -6.45%.

`Cc1ccc(NC(=O)CSc2nnc3ccc(C(=O)Nc4cccc(F)c4)cn23)cc1F` showed an Inhibition (Staphylococcus aureus) of 14.43% and an Inhibition (Escherichia coli) of 0.35%.

`COCCCNC(=O)CSc1nnc2c(=O)n(Cc3ccccc3F)ccn12` showed an Inhibition (Staphylococcus aureus) of -1.95% and an Inhibition (Escherichia coli) of 0.71%.

`O=C(Cn1nc2c(Oc3ccccc3)nccn2c1=O)Nc1cc(F)ccc1F` showed an Inhibition (Staphylococcus aureus) of -5.96% and an Inhibition (Escherichia coli) of -11.57%.

Molecule `CCOc1ccc(NC(=O)Cn2nc3c(SCc4ccc(Cl)cc4)nccn3c2=O)cc1` has an Inhibition (Staphylococcus aureus) of -1.92% and an Inhibition (Escherichia coli) of -9.96%.

Molecule `Cc1ccc(Sc2nccn3c(=O)n(CC(=O)Nc4ccc(Br)cc4)nc23)c(C)c1` has an Inhibition (Staphylococcus aureus) of -1.98% and an Inhibition (Escherichia coli) of -4.39%.

Work on `O=C(Cn1nc2c(Sc3cccc(F)c3)nccn2c1=O)Nc1cccc(C(F)(F)F)c1` yielded an Inhibition (Staphylococcus aureus) of 12.33% and an Inhibition (Escherichia coli) of -0.7%.

`Cc1cccc(NC(=O)Cn2nc3c(SCc4ccc(Cl)cc4)nccn3c2=O)c1C` showed an Inhibition (Staphylococcus aureus) of 13.84% and an Inhibition (Escherichia coli) of -3.65%.

For `Cc1ccc(Sc2ccc3nn(CC(=O)Nc4cccc(Cl)c4)c(=O)n3n2)cc1`, the Inhibition (Staphylococcus aureus) was -1.85% and the Inhibition (Escherichia coli) was -11.91%.

With `CSc1cccc(NC(=O)Cn2nc3ccc(-c4ccccc4)nn3c2=O)c1` the Inhibition (Staphylococcus aureus) was -12.73% and the Inhibition (Escherichia coli) was -15.49%.

With `Cc1ccccc1Nc1cc(C)n2c(=O)n(CCOc3ccc(F)cc3)nc2n1` the Inhibition (Staphylococcus aureus) was 13.1% and the Inhibition (Escherichia coli) was -3.45%.

`CCOc1ccc(-n2ccn3c(SC(C)C(=O)Nc4cc(OC)cc(OC)c4)nnc3c2=O)cc1` (stereo not given) was tested, and the Inhibition (Staphylococcus aureus) was 1.84% and the Inhibition (Escherichia coli) was 2.97%.

Molecule `Cc1cc(C)c(NC(=O)Cn2nc3ccc(-c4ccc(C)c(C)c4)nn3c2=O)c(C)c1` has an Inhibition (Staphylococcus aureus) of -8.09% and an Inhibition (Escherichia coli) of -15.6%.

`COC(=O)c1cccc(NC(=O)Cn2nc3c(Oc4ccccc4)nccn3c2=O)c1` showed an Inhibition (Staphylococcus aureus) of 3.03% and an Inhibition (Escherichia coli) of -4.6%.
